# Measurements: PubChem BioAssay (NCI)
# The panel holds about 83,000 compounds, 20% with a hit somewhere; the sample as a whole holds those more often.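 For each line, cells grew in 96-well plates with the test compound present at a single concentration for 48 hours.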 Unmarked numbers belong to inactive results. Activity calls are given as the source filed them. How the source made its calls: active means growth percent below 10; inactive means the rest.
# Test system: SN12C renal
# Test: NCI-60 one-dose screen, 48 h (100 = growth as untreated, 0 = no growth, -100 = all killed)
# Conditions: 10 µM unless noted
row,Structure (SMILES),growth
1,CC(=O)OC[C@]12CCC(C)(C)C[C@H]1[C@@]1(O)[C@H](O)C[C@@H]3[C@@]4(C)CCCNC(C)(C)[C@@H]4CC[C@@]3(C)[C@]1(C)CC2,99.5%
2,COC(C(=O)[C@@H](O)[C@@H](C)O)[C@@H]1Cc2cc3cc(O[C@H]4C[C@@H](O[C@H]5C[C@@H](O)[C@H](O)C(C)O5)[C@H](O)C(C)O4)cc(O)c3c(O)c2C(=O)[C@H]1O[C@H]1C[C@@H](O[C@H]2C[C@@H](O[C@H]3C[C@@H](OC)[C@H](O)C(C)O3)[C@@H](O)C(C)O2)[C@H](O)C(C)O1 (some centres undefined),33%
3,O=C1CNC(c2ccccc2)C(c2ccccc2)N1 (centres undefined),99.8%
4,CCc1n(Cc2ccc3ccccc3c2)cc[n+]1Cc1ccc2ccccc2c1,6.37% (active)
5,O=C(/C=C/c1ccc(Cl)cc1)c1cccc(Nc2nc(Nc3ccccc3)nc(Nc3ccccc3)n2)c1,102%
6,C=C1C(=O)O[C@H]2[C@H]1CC/C(COC(=O)NCc1cc[nH]c1)=C\CC[C@@]1(C)O[C@@H]21,33.6%
7,CN1CCN(C(=O)c2ccc(NC(=O)Nc3ccc(-c4nc(N5CCOCC5)c5cccn5n4)cc3)cc2)CC1,5.33% (active)
8,O=C1c2cccnc2C(=O)c2c1c(C(=O)NCCn1ccnc1)c1ccccn21,4.77% (active)
9,Cc1nn(-c2ccccc2)c(Oc2ccccn2)c1-c1nc2ccccc2s1,100%
10,CCN(CC)c1nc(SCc2ccccc2Cl)ncc1C,96.7%
11,COc1cc(-c2nc3cc(Cl)c(Cl)cc3[nH]2)ccc1OCC(=O)N=Nc1c(O)[nH]c2ccc([N+](=O)[O-])cc12,81.2%
12,Brc1c2c(c(Br)c3ccccc13)CCCC2,94.2%
13,CC1(C)CC2=C3C=C[C@@H]4[C@@]5(C)CCC(=O)C(C)(C)[C@@H]5CC[C@@]4(C)[C@]3(C)CC[C@@]2(C(=O)O)CC1=O,85.1%
14,O=S(=O)(NCCNc1nccc(-c2c(-c3cccc(F)c3)nc3occn23)n1)c1ccc(Br)cc1,78.7%
15,COc1ccc(-c2cc(-c3ccc(Cl)cc3)c(C#N)c(=O)n2CCCCC(=O)Nc2ccccc2N)cc1,42.3%
16,COc1ccc2c3c([nH]c2c1)C(=O)c1nc(C)ccc1C3=O,38.4%
17,Cc1c(-n2nnc(-c3nc4ccccc4s3)c2N)c(=O)n(-c2ccccc2)n1C,108%
18,COc1ccc(/C=C2\COc3ccc(O)c(O)c3C2=O)cc1,-39.1% (active)
19,O=C1c2cccnc2C(=O)c2c1c(C(=O)NCCCN1CCCCC1)c1ccccn21,-65.1% (active)
20,Cc1ccc(CNc2ccc(Cl)cc2NCc2ccc(C)c(O)c2)cc1O,-27.8% (active)

row,Structure (SMILES),growth
1,Cc1ccc(Sc2nnc(/N=C3\C(=O)Nc4ccccc43)s2)cc1,97.5%
2,O=C(Cn1cc(CN2CCCCCC2)nn1)Nc1ccc2c(ccn2Cc2ccccc2)c1,101%
3,Cc1noc(C)c1C(=O)OCc1coc2ccccc2c1=O,65.4%
4,S=C1CCSC(=S)N1CCCN1C(=S)CCSC1=S,75.6%
5,Oc1ccc(CCn2c(O)c(/C=C3\CN=c4ccccc4=N3)sc2=S)cc1,47.5%
6,COc1ccc(-c2nnc3n(C)c(=O)c4ccccc4n23)cc1N,34.6%
7,Cn1cccc1C(=O)C1C(c2cccc([N+](=O)[O-])c2)C2C3CCCCC3CN2C12C(=O)Nc1ccc(Cl)cc12 (centres undefined),59.4%
8,CCOC(=O)C#Cc1c(C(=O)OCC)nnn1[C@@H]1O[C@H](CO)[C@H]2OC3(CCCCC3)O[C@H]21,75.6%
9,O=[N+]([O-])c1ccc(N/N=C(/C(=N/Nc2ccc([N+](=O)[O-])cc2)c2ccccc2)c2ccccc2)cc1,81.4%
10,N#Cc1c(-c2ccccc2)cc(-c2ccccc2)n(CCCCCC(=O)Nc2ccccc2N)c1=O,59%
11,CC1(c2ccccc2O)NN=C(/N=C/c2cccc([N+](=O)[O-])c2)N1C(Cc1c[nH]c2ccccc12)C(=O)O (centres undefined),94.2%
12,O=C(OCc1ccc2c(Cl)cc(Cl)c(O)c2n1)n1cncn1,37.2%
13,Clc1ccc(CNc2c3ccccc3nc3ccccc23)cc1,39.1%
14,CCSc1nc(NC)c2cc(-c3ccc(C(F)(F)F)cc3)ccc2n1,95.1%
15,CCCCCCCCCCCCCCCCCCOc1ccccc1CC(=O)OCC[N+]1(C)CCCC1,12.7%
16,O=C(c1ccc(-c2ccccc2)cc1)c1ccc([N+](=O)[O-])cc1,104%
17,O=C1Nc2ccccc2/C1=C\c1nc(-c2ccccc2F)n2ccccc12,14.5%
18,O=C(OCc1ccc2cccc(O)c2n1)N1CCN(C(=O)c2cc3cc(F)ccc3[nH]2)CC1,-90.8% (active)
19,O=C(NNc1nccc(Nc2ccc(S(=O)(=O)Nc3ccncc3)cc2)n1)c1ccccc1,107%
